# Screening results deposited in PubChem BioAssay by National Center for Advancing Translational Sciences (NCATS).
# Hits are enriched below; roughly 9.5% of the tested compounds scored in any of these assays.
# Pf growth 48h = inhibits P. falciparum growth in the first generation, 48 h; Potency, µM (series often up to 28.7 µM), without a hit: top-dose activity change, negative = inhibition, hits mostly inhibitors; P. falciparum luciferase growth in erythrocytes, 48 h; AID 504832; hit rate 5.9% among 310,000; note: % is set by controls: 0 for no effect and ±100 for the full control effect
#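 Luminescence readout; reporter = integrated firefly luciferase in P. falciparum. RBC culture at 2% hematocrit, 0.1% parasitemia final, 37 C/5% CO2; decreased signal taken as growth inhibition.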
# NS1 function inh = influenza NS1 inhibition; hit rate 0.4% among 270,000; Potency, µM (highest dose often 46.1 µM), for the others: top-dose activity, positive = more growth; calls by dose curve; note: actives are rising curves; nearly all actives have a fitted effect of over 50% in size
#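 OD600 was taken as the measure of yeast growth restored by compound in an NS1-expressing S. cerevisiae strain. Cells had been washed out of glucose medium and diluted 1:100 into galactose -URA medium, pH 6.0.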
# RE007 growth inh = less growth of the S. pombe RE007 Vpr strain; S. pombe RE007 Vpr strain, BacTiter-Glo ATP luminescence, 24 h; Potency, µM (series often up to 92.2 µM), inactives show at the highest dose activity change, negative = less growth, actives largely listed as inhibitors; hit rate 0.21% among 360,000; AID 651644; active = well fitted falling curve with a large enough effect; inconclusive = small, poorly fitted or top-dose-only effect; inactive = no such curve, though single readings can be large or run the other way; note: % is set by controls: 0 for no effect and ±100 for the full control effect; nearly all actives have a fitted effect of over 50% in size
#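 Fission yeast strain RE007, carrying one chromosomally integrated HIV-1 vpr copy, was seeded at OD 0.01 in PMG+AL medium with 23 nL pinned compound. After 24 h at 30 °C and 99% humidity, viability was read by BacTiter-Glo luminescence.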
# SARS PLP yeast = SARS-CoV PLP inhibition in yeast; AID 485353; hit rate 0.19% among 330,000; S. cerevisiae expressing SARS-CoV PLpro, growth rescue; Potency, µM (top dose mostly 32.9 µM), inactives show at the top dose activity, positive = growth rescue, most hits filed as activators; calls by dose curve; note: 0% is about no effect; nearly all actives have a fitted effect of over 55% in size
# Pf growth 96h = P. falciparum growth inhibition at 96 hours. P. falciparum luciferase reporter growth, 96 h. Potency, µM (highest dose often 28.7 µM), for inactives: at the top dose activity change, negative = inhibition, most hits filed as inhibitors. hit rate 6.9% among 320,000. AID 504834; note: % is set by controls: 0 for no effect and ±100 for the full control effect
#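 Parasite growth measured via integrated firefly luciferase reporter in P. falciparum. Infected erythrocytes at 2% hematocrit, 0.05% parasitemia final were treated 96 hours at 37 C under 5% CO2, and luminescence was read.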
# Numbers without * were called inactive; u = inconclusive; x = no result given; ! = a repeat was not active; [ ] = remark or other dose. Unless noted, calls come from the whole dose curve; as a rule, active = well fitted inhibition curve with a large enough effect; inconclusive = small, poorly fitted or top-dose-only effect, or another doubt; inactive = no such curve, though single readings can be large or run the other way. Potency is the fitted concentration of half-maximal effect.
SMILES,Pf growth 48h,NS1 function inh,RE007 growth inh,SARS PLP yeast,Pf growth 96h
CC(C)Cc1nc(N2CCOCC2)c(C#N)c2c1COC(C)(C)C2,10µM*,-14%,2%,-2%,x
CNC(=O)c1c(NC(=O)c2ccc(S(=O)(=O)N3CCCc4ccccc43)cc2)sc2c1CCN(C)C2,u,8%,-5%,-2%,u
Cc1ccc(-c2noc(CCC(=O)Nc3cccc(C(=O)NC4CC4)c3)n2)cc1,x,x,-1%,x,x
O=C(O)Cc1cc(Cl)ccc1O,x,0%,x,x,x
CCOc1ccccc1NC(=O)c1cc(-c2ccccn2)nc2ccccc12,15µM*,x,-10%,-2%,u
Cc1cc(N2C(=O)C3C4C=CC(C4)C3C2=O)ccc1Br (stereo not given),-7%,-5%,-11%,-6%,12µM*
CCCCc1cc(=O)oc2c(C)c(OCC(=O)NCC3CCC(C(=O)O)CC3)ccc12 (stereo not given),40%,29%,-4%,13%,10µM*
CCOC(=O)c1c(-c2cccs2)csc1NC(=O)CSc1ncn[nH]1,-11%,-2%,8%,-10%,48%
CN(C)CCCNS(=O)(=O)c1ccc(N2CCN(Cc3ccc4c(c3)OCO4)CC2)c([N+](=O)[O-])c1,12µM*,3%,-7%,0%,9.3µM*
O=C(O)C1CCN(C(=O)c2ccccc2N2C(=O)[C@@H]3Cc4c([nH]c5ccccc45)C(c4cccc(Cl)c4)N3C2=O)CC1 (stereo not given in full),u,-35%,13%,4%,9.3µM*
NNC(=O)[C@@H](O)[C@H](O)C(=O)NN,x,0%,x,x,x
CCOC(=O)c1cnc2ccc(Cl)cc2c1NCCN(C)C,u,-15%,-5%,-20%,4.7µM*
O=C(O)CN1C(=O)/C(=C\c2cccc(OCc3ccccc3)c2)SC1=S,14%,-28%,14%,1%,15µM*
COc1ccc(C2CC(c3ccccc3)=NN2C(=O)CCC(=O)O)cc1 (stereo not given),-10%,11%,6%,0%,-17%
C=CCN=C1N[C@@H](c2cccc(C(F)(F)F)c2)C(C(=O)OC)=C(C)N1CC,10µM*!,13%,-12%,-4%,3.3µM*
Cc1ccc2nc(Nc3ccc(C)c(C)c3)c3nncn3c2c1,u,-2%,-2%,0%,2%
Cc1nc(Cc2nnc(SCC(=O)N3c4ccccc4NC(=O)C3(C)C)o2)cs1,x,x,11%,x,x
CC[C@@H]1CC=C[C@H]2[C@H]1C(=O)N(Cc1ccccc1)[C@H]2c1ccoc1,12µM*,-37%,3%,-11%,u
Cc1ccc(Cn2ncc3c(N4CCN(c5ccccc5C)CC4)ncnc32)cc1,13µM*,-53%,5%,-16%,u
CCc1nonc1NC(=O)c1oc2cc(Br)ccc2c1C,9.3µM*,-9%,-1%,3%,u
COc1cc(C(=O)N/N=C/c2ccc3c(c2)c2ccccc2n3C)ccc1O,4.7µM*,-9%,3%,0%,9.3µM*
CCn1nc(C)c(CN2CCC(n3nccc3NC(=O)c3ccc4c(c3)OCO4)CC2)c1C,7%,6%,-9%,-1%,0%
NNC(=O)c1cccn(Cc2cccc(C(F)(F)F)c2)c1=O,u,14%,5%,-1%,u
Cc1ccc(Nc2n[nH]c(=S)s2)cc1,x,x,-4%,x,x
O=C(c1ccco1)N1CCN(C(=O)C2CC(=O)N(c3ccccc3)C2)CC1 (stereo not given),11%,0%,0%,1%,u
SMILES,Pf growth 48h,NS1 function inh,RE007 growth inh,SARS PLP yeast,Pf growth 96h
Cc1ccc(N2CCN(C(=O)C3CCCN(c4ncnc5c4nc4n5CCCCC4)C3)CC2)c(C)c1 (stereo not given),u,4%,17%,-1%,15µM*
Cc1c(C(=O)Nc2nc(-c3ccccn3)cs2)oc2ccccc12,6.6µM*,x,-15%,0%,u
Cc1ccc(C)c(N2N=C(C(=O)N(CC(C)C)c3c(N)n(Cc4ccccc4)c(=O)[nH]c3=O)CCC2=O)c1,13µM*,-5%,4%,1%,7.4µM*
O=C(CSc1ccc(-c2nc3ccccc3[nH]2)cn1)N1CCN(C(=O)c2ccco2)CC1,13µM*,-21%,3%,11%,1%
COC(=O)c1ccc(C23CC4(C2)[C@H](CN(Cc2cccnc2)[C@@H]4c2ccccc2)C3c2ccc(C(F)(F)F)cc2)cc1 (stereo not given in full),2.9µM*,18%,1%,-5%,3.3µM*
COc1cccc(N2CCN(CC(=O)Nc3ccc(S(=O)(=O)N4CCCCCC4)cc3)CC2)c1,12µM*,x,-8%,0%,u
O=C1CC(N2CCC(c3nc4ccccc4o3)CC2)C(=O)N1c1ccc(F)cc1 (stereo not given),-14%,-9%,u,-5%,23%[5.75 µM]
COc1cccc(C2C(C#N)=C(N)N(N(C)C)C3=C2C(=O)CC(C)(C)C3)c1OC (stereo not given),u,3%,-2%,-1%,-7%
COc1ccccc1OCC(O)Cn1c(Br)nc2c1c(=O)[nH]c(=O)n2C (stereo not given),-7%,3%,12%,3%,4%
Cc1cc(C(=O)Nc2ccc(Nc3ccccc3)cc2)ccc1[N+](=O)[O-],-26%,13%,-6%,13%,12µM*
C=C(C)CN(CC)C(=O)CSc1ccc(S(=O)(=O)N2CCN(C)CC2)cn1,10µM*,x,-15%,-6%,u
COC(=O)c1c(NC(=O)COC(=O)CNC(=O)c2cccc(OC(F)F)c2)sc(C)c1C,x,x,-2%,x,x
Nc1c(C(=O)NC2CCCC2)c2nc3ccccc3nc2n1CC1CCCO1 (stereo not given),10µM*,-69%,78%,-35%,-19%
Cc1nn(Cc2ccc(Cl)cc2)c(C)c1NC(=O)c1cc(-c2ccco2)on1,u,1%,2%,5%,15%
CCN(CC)CCCCCCCCOC(=O)c1cc(OC)c(OC)c(OC)c1,9.3µM*,-13%,-10%[18.4 µM],x,10µM*
Cc1ccc(NC(=O)CCn2c(=S)oc3ccccc32)cc1F,16%,1%,-5%,1%,19%
Cc1cc(N2CCOCC2)ccc1/C=C1\NC(=O)N(CC(=O)Nc2ccc(F)cc2)C1=O,58%,0%,-7%,0%,2.9µM*
CC[C@@H](C)[C@@H](C(=O)N1CCN(C(=O)OC(C)(C)C)CC1)n1cc(CCCCNC(=O)OC(C)(C)C)nn1,u,-5%,-14%,-1%,u
O=[N+]([O-])c1ccc(C(O)CN2CCN(c3ccccc3)CC2)cc1 (stereo not given),u,2%,-12%,3%,u
O=C(Cn1nc(C(=O)O)c2ccccc2c1=O)Nc1ccc2c(c1)C(=O)c1ccccc1C2=O,74%,2%,x,0%,132%
CCOc1ccc(C(=O)Nc2ccc(S(=O)(=O)Nc3nccc(C)n3)cc2)cc1OCC,-27%,7%,0%,4%,8.3µM*
Cn1c(SCC(=O)NNC(=O)c2ccccc2)nnc1C1CC1,6%,3%,0%,1%,-26%
